Assay results taken from PubChem BioAssay AID738 (SRMLSC, 2007).
Among all 98,000 compounds or so, about 4,900 (5%) were called active. Shown is part of a subset that was picked to be rich in actives. Values without a mark were called inactive. No stated cut-off is given here; in the data, active means inhibition above about 30%; inactive means the rest.

test: growth inhibition of yeast control strain, primary screen, counter-screen for post-Golgi transport modulator project (AID 738); details: efflux-deficient yeast background strain, growth absorbance A615, 16 h; at 10 µM; stronger effect = higher value

Row | SMILES | inhibition
1 | Cn1cc(S(=O)(=O)N2CCC(Cc3ccccc3)CC2)c(=O)n(C)c1=O | 2.66%
2 | CCn1c(SCC(=O)c2ccc3ccccc3c2)nnc1-c1cccs1 | 5.6%
3 | COc1ccc(C(=O)N2CCc3cc(OC)c(OC)cc3C2c2cccc([N+](=O)[O-])c2)cc1 (stereo not drawn) | 20%
4 | O=C(Cn1cncn1)N/N=C/c1c2ccccc2cc2ccccc12 | -2.2%
5 | CC(=O)c1cccc(NC(=O)C2CCCN2S(=O)(=O)c2cccc3nsnc23)c1 (stereo not drawn) | 18.2%
6 | COc1ccc(N2CCN(Cc3ccc(Br)s3)CC2)cc1 | 1.68%
7 | COCCNc1nc(-n2nc(C)cc2C)nc2sc3c(c12)CCCC3 | 31.4% (active)
8 | COc1ccccc1NC(=O)COc1ccc(C(=O)OCC(=O)N(C(C)C)C(C)C)cc1OC | 13.2%
9 | C=CCn1c(SCCOc2ccc(OC)cc2)nnc1C(NC(=O)c1ccc(OC)cc1)C(C)C (stereo not drawn) | 10.1%
10 | CCn1c(=O)cc(OCC(=O)NCCCN2CCN(c3cccc(Cl)c3)CC2)c2ccccc21 | 2.45%
11 | COc1ccc(-c2noc(CSc3ccc(C)cc3)n2)cc1 | 4.57%
12 | CCCCCn1c(SCCC(C)C)nc2c1c(=O)[nH]c(=O)n2C | 35.5% (active)
13 | Cc1c(C#N)c(NC(=O)c2ccccc2)n(Cc2ccccc2)c1C | 8.33%
14 | O=C(Nc1ccc2c(c1)OCCO2)c1ccncc1 | 31.6% (active)
15 | CN1CCN(c2ccc(NC(=O)COc3ccc(Cl)cc3Cl)cc2)CC1 | 5.47%
16 | COc1ccc2c(c1OC)C(=O)c1ccccc1C2=O | 1.8%
17 | CCOc1cc(/C=N/O)cc(Br)c1OC | 9.73%
18 | NC(=O)N1CCCC1C(=O)Nc1ccc(Cl)c(Cl)c1 (stereo not drawn) | -1.15%
19 | CCC1(CC)NC(=O)N(CC(=O)OCC(=O)Nc2ccc(C(F)(F)F)cc2)C1=O | 5.34%
20 | COC(=O)c1sc2ncccc2c1OCc1ccc(Cl)cc1Cl | 11.1%
21 | Cn1c(C(=O)NCCCN2CCCCC2)cc2sccc21 | 2.29%

Row | SMILES | inhibition
22 | O=c1[nH]n(-c2cccc(Cl)c2)c2ncccc12 | 16.8%
23 | N#Cc1ccc(Oc2cc(C(F)(F)F)nc(-c3ccccn3)n2)cc1 | 1.51%
24 | c1ccc(CSc2ncnc3c2sc2nc(N4CCOCC4)c4c(c23)CCCC4)cc1 | 10.3%
25 | C=CCOC(=O)C1=C(C)NC(SCC(=O)OCC)=C(C#N)C1c1ccc(C)cc1 (stereo not drawn) | 18.4%
26 | Cc1ccccc1CS(=O)(=O)CC1(O)CCN(C(=O)c2cccc(C(F)(F)F)c2)CC1 | 4.49%
27 | CCOC(=O)c1[nH]c2ccc(C)cc2c1N=C(C)N(C)C | 30.6% (active)
28 | Cc1ccc(C2CC(=O)NC(SCC(=O)OCc3ccccc3)=C2C#N)o1 (stereo not drawn) | 32% (active)
29 | O=C(CCNS(=O)(=O)c1ccccc1C(F)(F)F)NCc1ccc2c(c1)OCO2 | -1.95%
30 | COc1ccc2c(c1)CCc1c(C(=O)N3CCc4ccccc4C3)noc1-2 | 44.9% (active)
31 | Cc1cc(C)cc(NC(=O)N2CCC(NC(=O)c3ccc(F)cc3)CC2)c1 | 37.4% (active)
32 | CCN(CC)S(=O)(=O)c1ccc2nc(COC(=O)c3n[nH]c4ccccc34)[nH]c2c1 | 7.74%
33 | O=C(NNC(=O)c1cccnc1)Nc1ccccc1 | 8.65%
34 | Cc1c(NC(=O)/C=C/C(=O)O)cccc1[N+](=O)[O-] | 6.96%
35 | CCN1CCN(c2ccc([N+](=O)[O-])cc2C(=O)c2ccc(Cl)cc2)CC1 | 26.2%
36 | O=C(/C=C/c1ccco1)Nc1cccc(-c2nc3ccccc3[nH]2)c1 | 14.9%
37 | CCC1(CC)Cc2ccccc2-c2nc3ccccc3c(=O)n21 | 8.32%
38 | CCOc1ccc2[nH]c(=O)c(CN(Cc3nnnn3Cc3ccccc3)CC3CCCO3)cc2c1 (stereo not drawn) | 0.14%
39 | O=c1c2ccccc2nc2n1C(CSc1ccc(F)cc1)CN2 (stereo not drawn) | 8.1%
40 | CN1CCN(c2ccc([N+](=O)[O-])c(Sc3nc4ccccc4[nH]3)c2)CC1 | 7.22%
41 | O=C(CSCc1ccccc1Cl)NNC(=O)c1ccccc1 | 3.42%
42 | COc1ccc(-c2cc(C(F)(F)F)nc(NCc3cccnc3)n2)cc1 | 26.7%

Row | SMILES | inhibition
43 | O=C(NCCCN1CCCCCC1)C1CC(=O)N(C2CCCC2)C1 (stereo not drawn) | 39.6% (active)
44 | O=C(Cc1cccs1)N1CCCC(c2nc(-c3ccc(S(=O)(=O)N4CCCC4)cc3)no2)C1 (stereo not drawn) | 2.8%
45 | CCOc1ccc(NC(=O)N(CCC(C)C)C(C)c2ccco2)cc1 (stereo not drawn) | 14.1%
46 | CCCOc1ccc(C2c3c(oc4cc(C)c(C)cc4c3=O)C(=O)N2CCCN2CCOCC2)cc1 (stereo not drawn) | 42.7% (active)
47 | CC(C)c1ccc(-c2noc(C3CCCN(S(C)(=O)=O)C3)n2)cc1 (stereo not drawn) | -5.28%
48 | COCCNC(=O)COc1ccc(C)c(C)c1 | -10.9%
49 | CCOc1ccc(Nc2nc(Cc3nnc(SCC(=O)NC4CCCC4)n3C)cs2)cc1 | 5.32%
50 | Cc1ccc2cc(CCNC(=O)c3c(-c4ccccc4Cl)noc3C)c(=O)[nH]c2c1 | 9.09%
51 | COc1ccc(Cl)cc1C(=O)Nc1ccc(N(C)C(C)=O)cc1 | 32.4% (active)
52 | CC1CCN(CC(=O)c2c[nH]c3ccccc23)CC1 | 6.25%
53 | COc1cc2c(cc1OC)C(C(=O)NCc1ccco1)C1c3ccccc3CCN1C2=O (stereo not drawn) | 4.7%
54 | COCCn1nnnc1C(c1ccccc1Cl)N1CCN(c2ccccc2OC)CC1 (stereo not drawn) | 3.75%
55 | Cc1nn(C)c(Oc2ccccc2)c1CCNS(=O)(=O)c1ccc(F)cc1 | -2.45%
56 | COc1cc(/C=N\NC(=O)C2C(=O)NCC2c2ccccc2)cc(OC)c1O (stereo not drawn) | -0.14%
57 | Clc1ccc(Nc2nc(-c3cccs3)cs2)nc1 | 45.4% (active)
58 | Cc1ccccc1-c1nnc(SCC(=O)NCc2ccc3c(c2)OCO3)n1C | 12.7%
59 | CCNC(=S)Nc1cccc(Cl)c1C | 3.81%
60 | CCOc1ccc(N=C2NC(=O)S/C2=C\c2ccc(O)cc2)cc1 | 41.5% (active)
61 | O=C(COc1ccc(Cl)cc1)Nc1ccccc1CO | 36.8% (active)
62 | CN(C(=O)CC(NC(=O)c1ccccc1)(c1ccccc1)c1ccccc1)c1ccccc1 | 25.4%
63 | CC(=O)Oc1ccc2c(C)c(CC(C)O)c(=O)oc2c1 (stereo not drawn) | 9.1%
